Sampled rows, rich in hits. Any-hit rate of the full collection: about 3.5%.
TEAD-YAP inh: TEAD-YAP interaction inhibition | HEK-TIYL cells, TEAD-Gal4/YAP UAS-luciferase luminescence | inhibition, % at 9.12 µM | 640,000 compounds, 1.4% hits | AID 1259422; in the data active = inhibition above about 32%;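 note: 0% = median of test compound wells and 100% = reference inhibitor wells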
MITF inh: human MITF inhibition, primary screen | 650,000 compounds, 0.91% hits | AlphaScreen MITF homodimerization, bead proximity signal | O75030 | inhibition, % at 2.6 µM | AID 1259374; in the data active = inhibition above about 50%;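 note: 0% = vehicle wells with protein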
Target sequence (O75030 whole entry, looked up): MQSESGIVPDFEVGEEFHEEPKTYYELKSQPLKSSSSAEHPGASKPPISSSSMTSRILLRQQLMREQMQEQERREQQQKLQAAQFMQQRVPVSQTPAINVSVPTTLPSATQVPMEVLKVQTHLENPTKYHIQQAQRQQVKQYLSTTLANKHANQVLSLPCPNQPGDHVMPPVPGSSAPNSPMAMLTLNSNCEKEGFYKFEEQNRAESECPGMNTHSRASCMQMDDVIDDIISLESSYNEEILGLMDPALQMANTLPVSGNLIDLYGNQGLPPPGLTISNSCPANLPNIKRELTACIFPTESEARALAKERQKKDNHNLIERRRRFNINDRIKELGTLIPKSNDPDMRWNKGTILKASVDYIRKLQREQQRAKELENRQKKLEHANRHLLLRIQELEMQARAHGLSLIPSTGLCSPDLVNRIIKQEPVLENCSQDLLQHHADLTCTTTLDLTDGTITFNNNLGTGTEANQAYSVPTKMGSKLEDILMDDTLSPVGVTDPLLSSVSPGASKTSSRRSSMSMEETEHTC
FBW7 act: human FBW7 E3 ligase activation, primary screen; AlphaScreen FBW7–phospho-cyclin E peptide binding, activator screen; Q969H0; AID 1259310; normalized activity (activation), % at 26.1 µM; 650,000 compounds, 0.13% hits; in the data active = normalized activity above about 1.9%;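 note: purified mutant Fbw7 with reduced substrate affinity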
GPR151 ag: activates the human receptor GPR151. Q8TDV0. PathHunter beta-arrestin GPR151 cells, luminescence. activation, % at 11.2 µM. 650,000 compounds, 1% hits; in the data active = activation above about 4.9%;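 note: 0% = median of compound wells and 100% = cells with positive control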
Active calls of the source: *.

SMILES	TEAD-YAP inh	MITF inh	FBW7 act	GPR151 ag
COC(=O)C(NC(=O)CC1(CC(=O)O)CCCC1)C(C)C (centres undefined)	5	23	1	0
O=C(Nc1cccc(-c2nc3ccccc3[nH]2)c1)NC1CCCC1	-22	3	0	-1
CCCNc1nc(Nc2ccncn2)nc2nc[nH]c12	36*	16	0	-1
Cc1ccc2c(c1)s/c(=N\C(=S)NC(=O)c1ccc(S(=O)(=O)N(C)C)cc1)n2C	-3	-1	0	-1
c1ccc2cc(-c3cnn4c(NC5CCCNC5)ccnc34)ccc2c1 (centres undefined)	65*	0	0	0
O=C(c1cccnc1)N1C2CCC1CC(c1ccc(F)cc1)C2 (centres undefined)	-7	2	0	0
CCOc1cc(C#N)c(NC(=O)c2ccncc2)cc1OCC	-11	-1	0	1
CCN(CC)CC(O)CN1CCN(c2ccc(OC)cc2)CC1 (centres undefined)	2	55*	0	-1
Cc1cccc(C)c1NC(=O)c1cc2c(=O)n3ccccc3nc2n1C	37*	-9	0	1
Cc1ccc(OCC(=O)Nc2ccccn2)cc1	83*	3	0	-1
O=C1Nc2ccccc2/C1=C\c1nc2ccccc2c(=O)n1-c1cccc([N+](=O)[O-])c1	41*	20	0	3
Cc1nc(Nc2nc(-c3ccccc3)cc(=O)[nH]2)nc2ccccc12	7	4	0	0
COc1cc(OC)c(-c2c3cc(O)c(=O)cc-3oc3cc(O)c(O)cc23)cc1OC	8	110*	0	-1
Cc1cc(C(=O)O)ccc1N/C=C/C(=O)c1cccs1	46*	9	0	-4
CN(c1ccccc1)S(=O)(=O)c1ccc(C(=O)Nc2nc(-c3ccncc3)cs2)cc1	-12	-5	0	2
CN(C)c1ccc(/C=C/c2cc[n+](C)cc2)cc1	44*	-7	0	2
CCOc1ccc(C(Nc2cc(C)ccn2)c2ccc3ccc(C)nc3c2O)cc1OCC (centres undefined)	17	15	0	0
O=C(Nc1ccc(N2CCOCC2)cc1)C1CCN(c2ccc(Nc3ccc(-n4ccnc4)cc3)nn2)CC1	8	6	0	2
COc1ccc(N=C2NC(=O)/C(=C\c3cc(OC)ccc3OC)S2)cc1	19	-17	0	3
CCC(=O)N1CCc2ccc(NC(=O)c3c(F)cccc3F)cc2C1	33*	18	0	-1
Cc1sc2nc(C)n(C3CCN(C(=O)C4CCCCC4)CC3)c(=O)c2c1C	-5	-11	0	1
CCOc1ccc2c(c1)C(C)=CC(C)(C)N2C(=O)CCl	14	-5	0	-1
CCOc1ccc(-n2c(=S)sc3c(=O)n(-c4ccccc4)c(SCC(=O)Nc4cc(OC)ccc4OC)nc32)cc1	-5	22	0	-2
COCCCNC(=O)c1cnc(N2CCN(c3ccccc3OC)CC2)c2ccccc12	38*	13	0	-1
Fc1ccc(-c2cnn3c(NCCc4cccnc4)ccnc23)cc1Cl	-62	-11	0	1
SMILES	TEAD-YAP inh	MITF inh	FBW7 act	GPR151 ag
COc1ccc(C2CC(=O)C3=C(C2)NC(C)=C(C(=O)OC2CCCC2)C3c2cccc([N+](=O)[O-])c2)cc1OC (centres undefined)	42*	14	0	1
CCNc1cc(N(CC)CCO)c2noc3c2c1C(=O)c1ccccc1-3	7	47	-1	-2
COc1cc(-c2cc(C(=O)Nc3cc(C)[nH]n3)c3ccccc3n2)cc(OC)c1OC	33*	-5	0	0
Cc1ccc2nc(-c3ccc(O)c(O)c3)cn2c1	54*	0	0	-7
CCC(C)(C)c1ccc(OCC(=O)Nc2cccc(C(=O)O)c2)cc1	38*	-35	0	-2
CCc1nnc2n1N=C(c1ccc(OC)c(OC)c1)CS2	-28	-13	0	0
COCCNC(=O)c1cn(C2CCCCC2)c(=O)c2c1c1ccccc1n2C	11	9	0	-1
Nc1nc(N2CCOCC2)nc2c1ncn2-c1ccsc1	42*	5	1	2
CC(C)CCNC(=O)CN(C(=O)c1snc(C(N)=O)c1N)c1ccccc1F	0	2	2.1*	1
COc1cc(-c2cnc3ccc(N[C@H](CO)C(C)C)nn23)ccc1O	93*	-12	0	0
COc1ccc(/C=C(\C#N)c2ccccn2)c(OC)c1OC	-44	1	0	1
CCC(C)NCCOCCOc1ccc(Cl)cc1Br (centres undefined)	-3	-2	0	-1
O=C(c1ccccc1Br)N1CCCC1	13	11	0	0

From PubChem BioAssay
